# From PubChem BioAssay (Tox21)
# Results filed as inconclusive are left out. Entries that show only a call come without a potency. Unmarked numbers belong to inactive results. Calls of active or inactive are those of the source. Calls follow the shape of the dose curve; as a rule, active = well fitted activation curve with a large enough effect in the repeat runs; inconclusive = weak or mixed curves; inactive = no such curve, though single readings can be large or run the other way. Where a SMILES comes first, the peptide text is derived from it.
# Target: Nuclear receptor subfamily 1 group I member 3 (Homo sapiens) (UniProt Q14994)
# Assay: qHTS assay to identify small molecule agonists of the constitutive androstane receptor (CAR) signaling pathway (AID 1224839);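 also: HepG2 cells stably carrying human CAR and a CYP2B6 luciferase reporter; nearly all actives have a fitted effect of over 15% in size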
# Conditions: HepG2 hCAR CYP2B6-luciferase, agonist mode, 24 h; series mostly up to 92.4 µM
# Text: National Center for Advancing Translational Sciences [NCATS] NIH Chemical Genomics Center [NCGC] U.S. Environmental Protection Agency [EPA] National Institutes of Environmental Health Sciences [NIEHS] National Toxicology Program [NTP] Assay overview: The constitutive androstane receptor (CAR) is a nuclear receptor which regulates multiple drug metabolizing enzymes (DMEs) and transporters. Activating CAR will generally increase the transcription and subsequent translation of CYP2B6 and CYP3A4. These two DMEs represent about 50% of the drug metabolizing potential in the body. […] Recently, there have also been studies performed indicating CARs role in energy metabolism and cancer therapy. Therefore, inducing CARs activity could have a potential effect on diabetes and cancer. Identifying environmental toxins and compounds which modulate CAR, through the use of the Tox21 10K compound collection, will be an important step in determining the toxicity and potential therapeutic effects these factors will have on the human body.
# Assay Protocol Summary: A double-stable (hCAR and CYP2B6-2.2kb) transfected cell line, derived from human hepatoma (HepG2) cells, was utilized for the duration of the quantitative high-throughput screens. The HepG2-CYP2B6-hCAR cells suspended in DMEM culture medium supplemented with 10% FBS, 5 ug/mL blasticidin, 0.5 mg/mL geneticin, 100 U/mL penicillin and 100 ug/mL streptomycin were dispensed at 2500 cells/4 uL/well in 1536-well white solid bottom plates using a Multidrop Combi. After the assay plates were incubated at 37 C/5% CO2 for 4 hrs, 23 nL of compounds at 15 concentrations (from 5-48 columns) or positive control (from 1 to 4 columns) were transferred to the assay plates using a Pintool station. One uL of PK11195, was added using a Flying Reagent Dispenser to generate a final concentration of 0.75 uM PK11195 inside each well. After a 24 hr incubation period at 37 C/5% CO2, four uL of ONE-Glo reagent was added into the assay plates using a Flying Reagent Dispenser. After a 30 min incubation period at room temperature, the luminescence intensity in the assay plates was measured using a ViewLux plate reader.
# Chain of Nuclear receptor subfamily 1 group I member 3 (Homo sapiens) (Q14994 whole entry, looked up): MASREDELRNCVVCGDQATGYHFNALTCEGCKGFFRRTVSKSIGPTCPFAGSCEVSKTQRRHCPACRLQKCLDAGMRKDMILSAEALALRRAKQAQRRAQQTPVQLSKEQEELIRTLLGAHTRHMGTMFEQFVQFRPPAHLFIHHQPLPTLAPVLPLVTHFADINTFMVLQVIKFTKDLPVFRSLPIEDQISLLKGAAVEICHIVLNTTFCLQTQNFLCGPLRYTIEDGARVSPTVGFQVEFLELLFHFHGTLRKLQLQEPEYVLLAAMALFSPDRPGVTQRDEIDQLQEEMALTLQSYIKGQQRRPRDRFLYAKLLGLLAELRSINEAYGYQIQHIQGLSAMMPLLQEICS
Compound,Potency,activation
CN(C)CCOC(=O)C(c1ccccc1)C1(O)CCCC1 (stereo not given),inactive,–
COC(=O)CCCCC(CCSS/C(CCO)=C(\C)N(C=O)Cc1cnc(C)nc1N)SC(C)=O (stereo not given),inactive,–
CCCCCCCCCCCCCCCCCCOCCO,–,-0.275% [at 19 µM]
COc1cc(OC)nc(O[C@H](C(=O)O)C(OC)(c2ccccc2)c2ccccc2)n1,inactive,–
O=C(Cn1ccnc1[N+](=O)[O-])NCc1ccccc1,inactive,–
CCCCCCCCCCCCCCC(=O)NC(CO)CCCCCCCCCCCCCC (stereo not given),inactive,–
CCCCCC(C)O (stereo not given),inactive,–
NCc1ccc(S(N)(=O)=O)cc1,inactive,–
CO[Si](CCCn1c(=O)n(CCC[Si](OC)(OC)OC)c(=O)n(CCC[Si](OC)(OC)OC)c1=O)(OC)OC,inactive,–
O=C(CCCCC(=O)Nc1c(I)cc(I)c(C(=O)O)c1I)Nc1c(I)cc(I)c(C(=O)O)c1I,inactive,–
O=C(O)c1cc2ccccc2nc1C(=O)O,inactive,–
CCC[C@@H]1C[C@@H](C(=O)N[C@@H]([C@H]2O[C@H](SC)[C@H](O)[C@@H](O)[C@H]2O)[C@@H](C)O)N(C)C1,inactive,–
CC(C)COC(=O)c1ccccc1,inactive,–
C=CC(=O)OCC1CCCO1 (stereo not given),inactive,–
CCC(=O)CC,inactive,–
Cn1nnc2c(C(N)=O)ncn2c1=O,inactive,–
COC(=O)c1ccccc1C(=O)O,inactive,–
C/C=C(\C)C(C)=O,inactive,–
CCCC(=O)OC/C=C(\C)CCC=C(C)C,inactive,–
COS(=O)(=O)O,inactive,–

Compound,Potency,activation
CCC(C)OC(C)CC (stereo not given),inactive,–
CCCCCCCCCCCCCCCCCC#N,inactive,–
NCC1(Cc2noc(=O)[nH]2)CCCCC1,inactive,–
N#Cc1cscn1,inactive,–
Cc1ccc(C)c([N+](=O)[O-])c1,inactive,–
CC1(C)Cc2cccc(N)c2O1,inactive,–
CC(=O)Nc1ccc(OC(=O)c2ccccc2OC(C)=O)cc1,inactive,–
CCC(C)C(C)=O (stereo not given),inactive,–
Nc1nc(-c2ccccc2)c(Br)c(=O)[nH]1,inactive,–
CC1=C(C(=O)O)N2C(=O)[C@@H](NC(=O)[C@H](N)c3ccccc3)[C@H]2SC1,inactive,–
CCCC(=O)OCCC(C)CCC=C(C)C (stereo not given),inactive,–
COC(=O)c1cc(Cl)cc(Cl)c1,inactive,–
CC(N)CCCC(C)(C)O (stereo not given),inactive,–
O=C1NC(c2ccccc2)(c2ccccc2)C(=O)N1COP(=O)(O)O,inactive,–
O=C1OCCO1,inactive,–
CC(=O)N[C@@H](CO)C(=O)N[C@@H](CC(=O)O)C(=O)N[C@@H](CCCCN)C(=O)N1CCC[C@H]1C(=O)O (Ac-SDKP-OH),inactive,–
OC1(c2ccc(Cl)cc2)CCNCC1,inactive,–
CC(C)OC(=O)CCC(=O)OC(C)C,inactive,–
COc1cc(/C=C/C(N)=O)cc(OC)c1OC,inactive,–
O=[N+]([O-])c1c(Cl)cc(Cl)cc1Cl,inactive,–
